Measurements taken from PubChem BioAssay (NCI).
About 83,000 compounds went through this panel and 20% of them were active in at least one assay; those are over-represented in the sample as a whole.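 Note: values are percent growth. 100 is the growth of untreated cells, values between 100 and 0 indicate rising inhibition; between -100 and 0 indicates cell death.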 A number with no mark means an inactive call. The source made the active and inactive calls. The calls were made as follows: active = growth percent below 10; inactive = the rest.

test system: MDA-MB-468 breast; test: NCI-60 one-dose screen, 48 h (100 = growth as untreated, 0 = no growth, -100 = all killed); settings: 10 µM unless noted

**Q.** How did the growth turn out when `c1ccc(N2CCN(c3nncc4ccccc34)CC2)nc1` was run?
**A.** Its growth is 93.3%.

**Q.** `Fc1ccc(NCCS)cc1` was tested. Which growth did it give?
**A.** Its growth is 106%.

**Q.** With `O=c1oc2ccc(Cl)cc2c(=O)n1-c1ccc(F)cc1F` as the compound, how does the growth read?
**A.** Its growth is -4.5% (active).

**Q.** With `Cc1ccc(-c2nc(C(Cl)Cl)nc3cc(C)nn23)cc1` as the compound, how does the growth read?
**A.** The growth was -37.7% (active).

**Q.** Which growth does the source give for `CC(C)(C)OC(=O)NCc1cccc(N=C=S)c1` here?
**A.** The growth was 39.4%.

**Q.** Which growth does the source give for `CN(C)C1CCN(C(=O)c2ccc(NC(=O)Nc3ccc(-c4nc(N5CCOCC5)c5cccn5n4)cc3)cc2)CC1` here?
**A.** The growth was -60.1% (active).
